SKKanGAS inh – SKKanGAS growth inhibition. inhibition, % at 7.5 µM. 1.3% of 300,000 active. S. pyogenes SKKanGAS, kanamycin growth, BacTiter-Glo, 6 h;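 active = mean replicate score, as percent of positive control median, at least 50; inconclusive = mean below 50 but one replicate at or above 50; inactive = mean and every replicate below 50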;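 note: strain carries kanamycin resistance gene driven by streptokinase promoter and grows in 40 µg/ml kanamycin; loss of luminescence reflects streptokinase promoter inhibition or plain growth inhibition; 0% = median of DMSO wells and 100% = positive control at its reference dose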
NALP3 yeast inh – NALP3 inhibition in yeast. 0.39% of 330,000 active. Yeast reconstituted NLRP3/ASC/caspase-1, beta-gal luminescence, 24 h. inhibition, % at 10 µM;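 active = inhibition of 50% or more; inactive = inhibition below 50%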;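 note: plate controls were induced DMSO wells for no effect and uninduced yeast grown without galactose for full effect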
tim23-1 inh – tim23-1 yeast growth inhibition; inhibition, % at 20 µM; 1.3% of 330,000 active; S. cerevisiae tim23-1 growth, BacTiter-Glo luminescence, 24 h;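 active = growth inhibition of the mutant yeast at or above 50%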;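 note: temperature-sensitive mutant grown at 25 °C; plate controls were DMSO-treated mutant yeast for no effect and medium wells lacking yeast for full effect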
tim10-1 inh – growth inhibitors of tim10-1 mutant yeast; inhibition, % at 20 µM; S. cerevisiae tim10-1 ts strain growth, BacTiter-Glo, 24 h; AID 463190; 2.2% of 330,000 active;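 active = inhibition of at least 40%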;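 note: mutant grown at 25 °C; 0% = DMSO wells with yeast and 100% = wells holding no yeast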
PfHsp90 yeast 2 – reduces growth (ATP signal) of yeast expressing P. falciparum Hsp90. S. cerevisiae expressing PfHsp90, BacTiter-Glo ATP, 48 h; yeast lacking PDR1 and PDR3 efflux regulators. inhibition, % at 9.4 µM. 0.32% of 310,000 active. AID 504621;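 active = every replicate shows inhibition above about 80%, whatever the replicate mean, limit read from the data; inconclusive = mean inhibition reaches the set limit but some replicate falls short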;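 note: 0% = DMSO neutral controls and 100% = 20 µM radicicol positive controls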
TIM10 inh – growth inhibitors of TIM10 yeast strain; AID 463195; S. cerevisiae TIM10 strain growth, BacTiter-Glo luminescence, 24 h; 1.4% of 330,000 active; inhibition, % at 10 µM;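 active = inhibition of 40% or more at the single tested concentration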;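 note: wild-type TIM10 isogenic control strain grown at permissive 25 °C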
The depositor's hits bear a star; u = inconclusive; x = no result given. Hits are enriched below; roughly 4.5% of the tested compounds scored in any of these assays.

SMILES	SKKanGAS inh	NALP3 yeast inh	tim23-1 inh	tim10-1 inh	PfHsp90 yeast 2	TIM10 inh
CCc1c(C)nc2cc(-c3ccc(OC)c(OC)c3)nn2c1N1CCC(C)CC1	57*	27	15	30	-14	31
COc1ccc(NC(=O)CNCc2ccc(Cl)cc2)cc1S(=O)(=O)N1CCOCC1	x	10	-11	-16	-19	0
O=Nc1c(O)c2ccccc2c2ccccc12	66*	x	x	x	111*	x
CCS(=O)(=O)N1Cc2ccccc2CC1C(=O)Nc1nnc(SCc2ccc(C#N)cc2)s1 (stereo not given)	60*	8	13	24	-4	6
C/C(=N\Nc1cc(C)nc(-c2ccccc2O)n1)c1ccccc1O	74*	18	33	26	20	40
N/C(=N\OC(=O)c1cccnc1)c1ccccc1Cl	-3	10	13	6	0	20
C/C(=N\Nc1cccc(Cl)c1)C1(C)N(O)C(C)(C)C(c2ccco2)=[N+]1[O-] (stereo not given)	4	1	26	26	-6	27
Cc1ccc2ccc(C(Nc3ccccn3)c3ccccc3)c(O)c2n1 (stereo not given)	85*	0	9	16	-8	14
Cn1nnc(NC(=S)NC(=O)c2cccs2)n1	0	14	16	-5	-4	12
Cc1noc(C)c1NC(=O)Nc1ccc2c(c1)C(=O)N([C@H](C)CO)C[C@H](C)[C@@H](CN(C)S(=O)(=O)c1c(C)noc1C)O2	x	9	11	17	0	1
O=C(/C=C/c1cccs1)NC(=S)NNC(=O)Cc1cccs1	68*	15	1	14	-12	17
O=C(Nc1nnc(-c2ccccc2)o1)c1nc2ccccc2s1	92*	9	13	8	-18	6
CCn1cc(Cl)c(C(=O)N2N=C(c3ccc4ccccc4c3)CC2c2ccccc2O)n1 (stereo not given)	50*	18	15	15	-16	8
Cc1cc(C)c2nc(NNC(=O)c3cc(-c4cccs4)nc4ccccc34)sc2c1	89*	12	42	37	-203	-12
COc1ccc(-c2nnc(NC(=O)c3ccc(F)cc3)o2)cc1	91*	19	11	9	-113	-9
C=CCn1c(O)c(N=NC(=S)Nc2cccc(C)c2)c2ccccc21	94*	22	26	36	-131	39
COc1cc(NC(=O)c2cc3nc(-c4ccccc4)cc(-c4ccccc4)n3n2)cc(OC)c1OC	54*	26	15	9	-13	22
CCc1ccc(C2C(C#N)=C(N)C(C#N)(C#N)C3=CCC(C(C)(C)C)CC32)cc1 (stereo not given)	85*	-6	38	33	13	33
Cn1c(CNc2ccc(Cl)cc2)nc2ccccc21	4	0	21	14	-4	-7
S=C1NC(C23CC4CC(CC(C4)C2)C3)=CC(c2ccc3c(c2)OCO3)N1 (stereo not given)	58*	18	5	22	x	30
O=C(C[n+]1ccccc1)N/N=C/c1ccccc1F	-1	13	6	-9	-36	-3
O=C(O)c1cc(NC(=O)c2ccccc2F)cc(NC(=O)c2ccccc2F)c1	7	3	12	-1	1	5
Cc1cccc(Cn2nc(-n3cccc3)c3c(C)cc(C)nc32)c1	55*	16	18	8	-30	5
C=CC[C@@H](CC(=O)N[C@H](CO)Cc1ccccc1)C(=O)N[C@H](COC(=O)[C@@H](CC=C)Cc1ccc(F)cc1)Cc1c[nH]c2ccccc12	x	13	14	7	8	2
O=C(NN=Cc1c(O)ccc2ccccc12)c1ccncc1	x	x	x	x	-17	x
SMILES	SKKanGAS inh	NALP3 yeast inh	tim23-1 inh	tim10-1 inh	PfHsp90 yeast 2	TIM10 inh
CSCCC(NC(=O)c1ccccc1Cl)C(=O)OCC(=O)N1CCCC1=O (stereo not given)	-3	7	0	7	-6	-5
O=C(Nc1cccc(Cl)c1N1CCCC1)c1ccc(Br)o1	70*	19	12	14	-16	-43
COc1ccccc1NS(=O)(=O)c1cccc(NC(=O)Nc2ccc(Cl)cc2)c1	55*	15	9	4	3	4
O=S(=O)(N/N=C1/CC(c2ccccc2)Oc2ccccc21)c1ccccc1 (stereo not given)	x	x	x	x	18	x
Nc1ccc(C(O)(C(F)(F)F)C(F)(F)F)cc1	3	-34	-6	14	x	9
CC1CCCCN1C(=O)COC(=O)c1cc(Cl)c2c(c1)OCO2 (stereo not given)	x	27	18	-3	-25	4
CC(C)Cc1nc2oc3c(Cl)ncnc3c2c2c1CCCC2	-11	-2	36	26	-4	18
O=C(CNc1ccccc1)N/N=C/c1c(O)ccc2ccccc12	101*	1	27	28	-14	33
Cc1ccc(NC(=O)NCCSc2ccc(C)cc2)cc1	-8	28	6	-13	11	-5
Cc1ccc(NC(=S)NC(=O)c2ccc(F)cc2)cc1S(=O)(=O)Nc1cccc(Cl)c1	70*	4	-34	12	-13	-28
CN(C)/C=C/C(=O)c1ccc(Oc2ccccc2)cc1	-12	25	33	21	101*	13
COc1cc([N+](=O)[O-])cc(/C=N/NC(=O)c2cc(C)nc3ccccc23)c1O	106*	8	-11	18	-20	19
Oc1ccccc1N=N/C(=N/Nc1ccccc1O)c1ccccc1	7	18	-1	-2	19	8
C=CCn1c(SCC(=O)C(C)(C)C)nnc1-c1cccs1	-8	7	18	17	x	1
O=C(Nc1ccc(N2CCN(C(=O)c3ccc(Cl)cc3)CC2)cc1)c1ccc(Br)o1	-1	12	12	34	17	0
N#C/C(=C(/O)CN1CCN(c2ccccc2F)CC1)c1nc(-c2ccccc2)cs1	55*	0	7	24	-51	-6
CCn1cc(C(=O)O)c(=O)c2cc(F)c(N3CCN(S(=O)(=O)c4ccc(NC(C)=O)cc4)CC3)cc21	53*	12	-9	18	-20	-6
COc1ccc(-c2csc(Nc3ccc(S(=O)(=O)Nc4cc(C)on4)cc3)n2)cc1C	68*	7	9	9	7	20
CCCOc1ccc(Cc2c(Cl)nc(SC)nc2N(C)C)cc1	64*	21	11	15	0	19
Clc1ccc2c(c1)C(C1=NCCN1)c1ccccc1CS2 (stereo not given)	2	12	2	-15	-2	6
N/C(=N\OC(=O)CCC1CCCC1)c1ccncc1	7	10	3	11	-6	13
O=C(Nc1ccccc1)C1=C(c2ccccc2)S(=O)(=O)CCS1(=O)=O	-29	x	x	x	10	x
